ANO1 activ = activates or potentiates the mouse TMEM16A chloride channel; Q8BHY3; HEK293 TMEM16A/YFP-H148Q/I152L, iodide quench fluorescence; active compounds read low; B-score at 10 µM; 0.3% of 340,000 active;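 active means fluorescence-ratio B-score plate-corrected deviation score at least 3 library SD below zero, with starting fluorescence score within 5 deviations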;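 further: channel opened by trigger with iodide after compound preincubation; score built on the fluorescence ratio of max minus min over baseline; more negative score means more quench and so TMEM16A activation or potentiation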
CHT allo act = allosterically activates the human high affinity choline transporter | AID 488977 | 0.49% of 310,000 active | Q9GZV3 | CHT-expressing cells, membrane potential dye, choline EC20; active compounds read high; LV-AA mutant CHT in HEK293 cells | B-score at 10 µM;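 active means initial fluorescence not abnormally high and integrated response B-score, plate-corrected, over 3 SD above library mean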
PHOSPHO1 block = inhibitors of human PHOSPHO1 phosphatase | recombinant PHOSPHO1, absorbance phosphatase assay | inhibition, % at 13.3 µM | 1.1% of 290,000 active | AID 1565; in the data active means inhibition above about 60%
Target sequence (Q8TCT1 whole entry, looked up): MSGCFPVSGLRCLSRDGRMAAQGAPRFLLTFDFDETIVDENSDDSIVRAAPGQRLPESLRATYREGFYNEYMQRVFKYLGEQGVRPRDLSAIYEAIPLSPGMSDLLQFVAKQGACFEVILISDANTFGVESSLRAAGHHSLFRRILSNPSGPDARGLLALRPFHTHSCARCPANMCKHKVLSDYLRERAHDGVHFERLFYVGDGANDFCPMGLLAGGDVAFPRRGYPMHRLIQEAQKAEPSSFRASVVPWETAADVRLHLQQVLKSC
TMEM16A inh = blocks the mouse calcium-activated chloride channel TMEM16A | Q8BHY3 | 1.2% of 310,000 active | normalized B-score (activity score, 25-100; higher = stronger inhibition) at 10 µM | HEK293 TMEM16A/YFP iodide influx fluorescence, ionomycin;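 active means ratio plate-corrected score three or more library SD toward inhibition, starting fluorescence score within five deviations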;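 further: score derived from kinetic fluorescence span divided by baseline fluorescence per well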
CHT block = inhibits the human high affinity choline transporter. CHT-expressing cells, membrane potential dye, choline response; active compounds read low. Q9GZV3. 0.86% of 310,000 active. B-score at 10 µM;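 active means B-score over 3 SD under the library average, and starting fluorescence ratio not unusually high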;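 further: choline stimulus applied at its EC90 after an EC20 pre-addition; B-score computed on integrated fluorescence ratio after choline addition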
HDAC3 inhib = blocks human histone deacetylase 3. recombinant HDAC3, fluorogenic peptide/trypsin coupled, fluorescence. 0.15% of 320,000 active. inhibition, % at 8.3 µM; in the data active means inhibition above about 26%, passing the limit was not always enough; inconclusive means no clear call, values can overlap the other calls
CHT activ conf = human CHT activation, confirmatory screen | shares compounds with CHT allo act | CHT-expressing cells, membrane potential dye fluorescence (FDSS); % of choline EC20–EC90 response window; HEK293 expressing CHT LV-AA mutant; choline added at its EC20 | activation, % at 10 µM | 91% of 2,500 active | AID 504833;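 active means primary screen active, with duplicate mean activation above negative control mean plus 3 SD, cut at about 11% in these data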
HEK293 MP dye = activity in parental HEK293 cells lacking CHT | shares compounds with CHT allo act | membrane potential dye fluorescence (FDSS); measured after EC20 choline addition | ratio readout change at 10 µM, hits read low | 62% of 2,500 active | AID 623908;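 active means duplicate-averaged ratio beyond 3 SD from buffer wells, up or down, though filed actives are nearly all decreases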
* hit, by the source's call. This is a sample that favours compounds with a hit; in the whole collection about 3.2% have one here.

COc1ccc(/C=N/n2cncn2)cc1CSc1ccccn1 was read as ANO1 activ inactive, CHT allo act inactive, PHOSPHO1 block -2, TMEM16A inh inactive, CHT block inactive and HDAC3 inhib -2.
Screening COC(=O)c1ccc(OC(=O)c2ccncc2)cc1O returned ANO1 activ inactive, CHT allo act inactive, PHOSPHO1 block -20, TMEM16A inh inactive, CHT block inactive and HDAC3 inhib 6.
`COc1ccc(CNC(=O)C(C)Sc2ccc(S(=O)(=O)N3CCOCC3)cn2)cc1` (centres undefined) gave ANO1 activ inactive.
CN(C)CCNC(=O)c1onc(CSc2ccncc2)c1C(=O)NCCN(C)C was read as ANO1 activ inactive, CHT allo act inactive, TMEM16A inh inactive, CHT block inactive, HDAC3 inhib -6, CHT activ conf 50* and HEK293 MP dye -58*.
Screening Clc1ccc(C[n+]2cc(-c3ccccc3)n3c2CCC3)cc1Cl returned ANO1 activ inactive, CHT allo act 7.8*, PHOSPHO1 block -9, TMEM16A inh inactive, CHT block inactive, HDAC3 inhib 1, CHT activ conf 18* and HEK293 MP dye -27*.
CCCn1c(=N)c(C#N)cc2c(=O)n3cccc(C)c3nc21 was read as CHT allo act 8.3*, PHOSPHO1 block -10, TMEM16A inh inactive, CHT block inactive, HDAC3 inhib 4, CHT activ conf 49* and HEK293 MP dye -38*.
For O=C(N/N=C/c1cc([N+](=O)[O-])ccc1O)c1ccncc1 the results were ANO1 activ inactive, CHT allo act inactive, PHOSPHO1 block 12, TMEM16A inh inactive, CHT block inactive, HDAC3 inhib -2, CHT activ conf 36* and HEK293 MP dye -39*.
For Cc1ccc(SCc2cc(=O)[nH]c(N3CCN(C)CC3)n2)cc1 the results were ANO1 activ inactive, CHT allo act inactive, PHOSPHO1 block 0, TMEM16A inh inactive, CHT block inactive and HDAC3 inhib -1.
`Cc1cc(NC(=O)c2ccc(Cl)cc2)c(C)cc1O` gave ANO1 activ inactive, CHT allo act inactive, PHOSPHO1 block 34, TMEM16A inh inactive, CHT block inactive and HDAC3 inhib 12.
For COc1ccc(C2CCN(Cc3cccnc3)CC2O)cc1 (centres undefined) the results were ANO1 activ inactive, CHT allo act inactive, PHOSPHO1 block -7, TMEM16A inh inactive, CHT block inactive and HDAC3 inhib 1.
`Nc1ccc(Br)c[n+]1Cc1cccc2cccnc12` gave ANO1 activ inactive, CHT allo act inactive, PHOSPHO1 block 6, TMEM16A inh inactive, CHT block inactive, CHT activ conf 34* and HEK293 MP dye -46*.
`COc1ccc(CNCCC(c2ccc(OC)cc2)c2ccccc2OC)cc1` (centres undefined) gave ANO1 activ inactive, CHT allo act 7.8*, PHOSPHO1 block 11, TMEM16A inh inactive, CHT block inactive, HDAC3 inhib 5, CHT activ conf 17* and HEK293 MP dye inactive.
COc1ccc(C(=O)C[n+]2ccc3c(c2)nc(-c2ccccc2)n3C)cc1 was read as ANO1 activ inactive, CHT allo act inactive, PHOSPHO1 block -12, TMEM16A inh inactive and CHT block inactive.
Screening CCOC(=O)C1CCCN(S(=O)(=O)c2ccc3c(c2)CC(C)N3C(=O)C2CC2)C1 (centres undefined) returned ANO1 activ inactive, CHT allo act inactive, PHOSPHO1 block 36, TMEM16A inh inactive, CHT block inactive and HDAC3 inhib 1.

Source: PubChem BioAssay
